# From the supplement of paper PMC8728848
# This excerpt belongs to a sample that is enriched for the strongest signals.
# B1: Erv46-EDTA (Saccharomyces cerevisiae), P39727 (protein)
# chain: MKFLVNVALVFMVVYISYIYAAAPEHHHHHHDYDIPTTENLYFQGAMDSVVTRPQLVVDRDRHAKLELNMDVTFPSMPCDLVNLDIMDDSGEMQLDILDAGFTMSRLNSEGRPVGDATELHVGGNGDGTAPVNNDPNYCGPCYGAKDQSQNENLAQEEKVCCQDCDAVRSAYLEAGWAFFDGKNIEQCEREGYVSKINEHLNEGCRIKGSAQINRIQGNLHFAPGKPYQNAYGHFHDTSLYDKTSNLNFNHIINHLSFGKPIQSHSKLLGNDKRHGGAVVATSPLDGRQVFPDRNTHFHQFSYFAKIVPTRYEYLDNVVIETAQFSATFHSRPLAGGRDKDHPNTLHVRGGIPGMFVFFEMSPLKVINKEQ
# Assays:
# Assay in all cases: glycan array binding signal (z-score within array); higher = stronger binding
# Conditions in all cases: glycan notation: IUPAC condensed, linker removed
# [1] = molecular target: Fuc(a1-2)Gal(b1-3)[Fuc(a1-4)]GlcNAc(b1-2)Man(a1-3)[Fuc(a1-2)Gal(b1-3)[Fuc(a1-4)]GlcNAc(b1-2)Man(a1-3)]Man(b1-4)GlcNAc(b1-4)GlcNAc
# Summary of the method: (§1)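 Negative Z-scores can be read as non-binding. The Z-score is calculated within each array and then averaged across arrays of one protein sequence at different concentrations or buffers and across linkers. Arrays, 3228 in all, were curated from the Consortium for Functional Glycomics database and kept only where the protein sequence was available.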
# [2] = molecular target: Fuc(a1-2)Gal(b1-4)Fuc(a1-3)]GlcNAc(b1-2)Man(a1-3)[Fuc(a1-2)Gal(b1-4)[Fuc(a1-3)]GlcNAc(b1-2)Man(a1-6)]Man(b1-4)GlcNAc(b1-4)GlcNAc
# Summary of the method: as §1
# [3] = molecular target: Fuc(a1-2)Gal(b1-4)GlcNAc
# Summary of the method: as §1
# [4] = molecular target: Fuc(a1-2)Gal(b1-4)[Fuc(a1-3)]GlcNAc(b1-2)[Fuc(a1-2)Gal(b1-4)[Fuc(a1-3)]GlcNAc(b1-4)]Man(a1-3)[Fuc(a1-2)Gal(b1-4)[Fuc(a1-3)]GlcNAc(b1-2)Man(a1-6)]Man(b1-4)GlcNAc(b1-4)GlcNAc
# Summary of the method: as §1
# [5] = molecular target: Fuc(a1-2)Gal(b1-4)[Fuc(a1-3)]GlcNAc(b1-3)Gal(b1-4)[Fuc(a1-3)]GlcNAc(b1-3)Gal(b1-4)[Fuc(a1-3)]GlcNAc
# Summary of the method: as §1
# [6] = molecular target: Fuc(a1-2)Gal6S(b1-4)Glc6S
# Summary of the method: as §1
# [7] = molecular target: Fuc(a1-2)[GalNAc(a1-3)]Gal
# Summary of the method: as §1
# [8] = molecular target: Fuc(a1-2)[GalNAc(a1-3)]Gal(b1-3)GalNAc(a1-3)[Fuc(a1-2)]Gal(b1-4)GlcNAc
# Summary of the method: as §1
# [9] = molecular target: Gal(a1-3)Gal(b1-4)GlcNAc(b1-2)Man
# Summary of the method: as §1
# [10] = molecular target: Gal(a1-3)Gal(b1-4)[Fuc(a1-3)]GlcNAc(b1-2)Man(a1-3)[Gal(a1-3)Gal(b1-4)[Fuc(a1-3)]GlcNAc(b1-2)Man(a1-6)]Man(b1-4)GlcNAc(b1-4)GlcNAc
# Summary of the method: as §1
# [11] = molecular target: Gal(a1-4)Gal(b1-4)Glc
# Summary of the method: as §1
# [12] = molecular target: Gal(b1-3)GlcNAc(a1-6)Gal(b1-4)GlcNAc
# Summary of the method: as §1
# [13] = molecular target: Gal(b1-3)GlcNAc(b1-3)Gal(b1-4)GlcNAc(b1-2)Man(a1-3)[Gal(b1-3)GlcNAc(b1-3)Gal(b1-4)GlcNAc(b1-2)Man(a1-6)]Man(b1-4)GlcNAc(b1-4)GlcNAc
# Summary of the method: as §1
# [14] = molecular target: Gal(b1-4)GlcNAc(b1-2)Man(a1-6)[Man(a1-3)]Man(b1-4)GlcNAc(b1-4)GlcNAc
# Summary of the method: as §1
# [15] = molecular target: Gal(b1-4)GlcNAc(b1-3)Gal(b1-4)GlcNAc(b1-2)Man(a1-3)[Gal(b1-4)GlcNAc(b1-3)Gal(b1-4)GlcNAc(b1-2)Man(a1-6)]Man(b1-4)GlcNAc(b1-4)GlcNAc
# Summary of the method: as §1
# [16] = molecular target: Gal(b1-4)GlcNAc(b1-3)Gal(b1-4)GlcNAc(b1-2)[Gal(b1-4)GlcNAc(b1-3)Gal(b1-4)GlcNAc(b1-6)]Man(a1-6)[Gal(b1-4)GlcNAc(b1-3)Gal(b1-4)GlcNAc(b1-2)Man(a1-3)]Man(b1-4)GlcNAc(b1-4)GlcNAc
# Summary of the method: as §1
# [17] = molecular target: Gal(b1-4)GlcNAc(b1-3)Gal(b1-4)GlcNAc(b1-2)[Gal(b1-4)GlcNAc(b1-3)Gal(b1-4)GlcNAc(b1-6)]Man(a1-6)[Gal(b1-4)GlcNAc(b1-3)Gal(b1-4)GlcNAc(b1-2)Man(a1-3)]Man(b1-4)GlcNAc(b1-4)[Fuc(a1-6)]GlcNAc
# Summary of the method: as §1
# [18] = molecular target: Gal(b1-4)GlcNAc(b1-3)Gal(b1-4)GlcNAc(b1-3)Gal(b1-4)GlcNAc
# Summary of the method: as §1
# [19] = molecular target: Gal(b1-4)GlcNAc(b1-3)Gal(b1-4)GlcNAc(b1-3)Gal(b1-4)GlcNAc(b1-2)Man(a1-3)[Gal(b1-4)GlcNAc(b1-3)Gal(b1-4)GlcNAc(b1-3)Gal(b1-4)GlcNAc(b1-2)Man(a1-6)]Man(b1-4)GlcNAc(b1-4)GlcNAc
# Summary of the method: as §1
# [20] = molecular target: Gal(b1-4)GlcNAc(b1-3)Gal(b1-4)GlcNAc(b1-3)Gal(b1-4)GlcNAc(b1-3)Gal(b1-4)GlcNAc(b1-3)Gal(b1-4)GlcNAc(b1-2)Man(a1-3)[Gal(b1-4)GlcNAc(b1-3)Gal(b1-4)GlcNAc(b1-3)Gal(b1-4)GlcNAc(b1-3)Gal(b1-4)GlcNAc(b1-3)Gal(b1-4)GlcNAc(b1-2)Man(a1-6)]Man(b1-4)GlcNAc(b1-4)[Fuc(a1-6)]GlcNAc
# Summary of the method: as §1
# [21] = molecular target: Gal(b1-4)GlcNAc(b1-3)Gal(b1-4)GlcNAc(b1-3)GalNAc
# Summary of the method: as §1
# [22] = molecular target: Gal(b1-4)GlcNAc(b1-3)[Fuc(a1-3)GlcNAc(b1-6)]Gal(b1-4)Glc
# Summary of the method: as §1
# [23] = molecular target: Gal(b1-6)Gal
# Summary of the method: as §1
# [24] = molecular target: Gal3S(b1-4)[Fuc(a1-3)]Glc6S
# Summary of the method: as §1
# [25] = molecular target: Gal6S(b1-3)GlcNAc
# Summary of the method: as §1
binder,measurement,setting,value
B1,glycan array binding signal (z-score),[1],0.467
same,glycan array binding signal (z-score),[2],3.11
same,glycan array binding signal (z-score),[3],-0.508
same,glycan array binding signal (z-score),[4],2.34
same,glycan array binding signal (z-score),[5],-0.775
same,glycan array binding signal (z-score),[6],0.075
same,glycan array binding signal (z-score),[7],-0.619
same,glycan array binding signal (z-score),[8],-0.454
same,glycan array binding signal (z-score),[9],0.805
same,glycan array binding signal (z-score),[10],2.74
same,glycan array binding signal (z-score),[11],0.54
same,glycan array binding signal (z-score),[12],-0.279
same,glycan array binding signal (z-score),[13],0.126
same,glycan array binding signal (z-score),[14],-0.001
same,glycan array binding signal (z-score),[15],4.93
same,glycan array binding signal (z-score),[16],2.71
same,glycan array binding signal (z-score),[17],2.65
same,glycan array binding signal (z-score),[18],0.66
same,glycan array binding signal (z-score),[19],3.36
same,glycan array binding signal (z-score),[20],1.81
same,glycan array binding signal (z-score),[21],2.4
same,glycan array binding signal (z-score),[22],-0.11
same,glycan array binding signal (z-score),[23],-0.241
same,glycan array binding signal (z-score),[24],0.233
same,glycan array binding signal (z-score),[25],-0.805
